According to PubChem BioAssay (NCI):
Compounds without any hit were thinned out: in the full panel of roughly 83,000, 20% have a hit.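 How to read the values: 0–100, growth inhibition (40 = 60% inhibited); 0, no net growth; -100 to 0, cell death (-40 = 40% of starting cells died; -100 = all dead).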 Calls of active or inactive are those of the source. The calls were made as follows: active = growth percent below 10; inactive = the rest.

Assays:
Test in all cases: NCI-60 one-dose screen, 48 h (100 = growth as untreated, 0 = no growth, -100 = all killed)
DU-145 prostate = conditions: 10 µM unless noted
K-562 leukemia = conditions: 10 µM unless noted
MALME-3M melanoma = conditions: 10 µM unless noted
MDA-MB-231 breast = conditions: 10 µM unless noted
RXF 393 renal = conditions: 10 µM unless noted
SF-268 CNS = conditions: 10 µM unless noted
SF-295 CNS = conditions: 10 µM unless noted
SF-539 CNS = conditions: 10 µM unless noted
UACC-257 melanoma = conditions: 10 µM
M14 melanoma = conditions: 10 µM unless noted

Measured: growth

NCCSC(c1ccccc1)(c1ccccc1)c1ccccc1
inactive: MALME-3M melanoma 27.5% | SF-268 CNS 27.4% | UACC-257 melanoma 47.7%
active: DU-145 prostate -1.74% | K-562 leukemia 3.65% | MDA-MB-231 breast -24.2% | RXF 393 renal -7.93% | SF-295 CNS -45.9% | SF-539 CNS -46.1% | M14 melanoma -9.88%

O=C(CCCn1c(=O)c2sc3ccccc3c2n2nnc(-c3ccccc3)c12)NCCc1cnc[nH]1
active: DU-145 prostate -68.8% | MALME-3M melanoma -72.2% | MDA-MB-231 breast -70.8% | RXF 393 renal -46.2% | SF-268 CNS -1.01% | SF-295 CNS 8.37% | SF-539 CNS -82.8% | UACC-257 melanoma -44.4% | M14 melanoma -78.6%
inactive: K-562 leukemia 82.6%

COc1cccc(-c2nc3sccn3c2-c2ccnc(NCCCNS(=O)(=O)c3ccccc3)n2)c1
inactive: DU-145 prostate 52.1% | K-562 leukemia 25.5% | MALME-3M melanoma 36.4% | MDA-MB-231 breast 59.5% | RXF 393 renal 67.1% | SF-268 CNS 62.7% | SF-295 CNS 55% | SF-539 CNS 70.4% | UACC-257 melanoma 65.7% | M14 melanoma 25.2%

Cc1nc(Nc2cccnc2)sc1C(=O)/C=C/c1ccc(Cl)cc1
inactive: DU-145 prostate 17.6% | MALME-3M melanoma 89.7% | MDA-MB-231 breast 73.9% | RXF 393 renal 16.2% | SF-268 CNS 46.7% | SF-295 CNS 42.8% | UACC-257 melanoma 73.7% | M14 melanoma 38.2%
active: K-562 leukemia 7.88% | SF-539 CNS -14.5%

O=C(Nc1ccc(OCc2nnc(-c3ccc(Cl)cc3)o2)c(F)c1)Nc1ccc(Cl)c(Cl)c1
inactive: DU-145 prostate 34.4% | K-562 leukemia 67.3% | MALME-3M melanoma 33.4% | MDA-MB-231 breast 26.3% | RXF 393 renal 50.7% | SF-268 CNS 53.3% | SF-295 CNS 62.5% | SF-539 CNS 45% | UACC-257 melanoma 74.4% | M14 melanoma 61.5%

COc1cccc(-c2nc3sccn3c2-c2ccnc(NCCNS(=O)(=O)c3ccccc3)n2)c1
inactive: DU-145 prostate 65.8% | K-562 leukemia 36.9% | MALME-3M melanoma 66.6% | MDA-MB-231 breast 63.5% | RXF 393 renal 64.2% | SF-268 CNS 62.7% | SF-295 CNS 63.6% | SF-539 CNS 79.9% | UACC-257 melanoma 81.4% | M14 melanoma 35.8%

COc1ccc(-c2nc3sccn3c2-c2ccnc(NCCCNS(=O)(=O)c3ccc4ccccc4c3)n2)cc1
inactive: DU-145 prostate 62.1% | K-562 leukemia 34.6% | MALME-3M melanoma 80.8% | MDA-MB-231 breast 53.7% | RXF 393 renal 76.9% | SF-268 CNS 63.5% | SF-295 CNS 61% | SF-539 CNS 71.7% | UACC-257 melanoma 82.8% | M14 melanoma 56.5%

O=C(CCl)NCCNc1nccc(Nc2ccc(S(=O)(=O)Nc3ccccn3)cc2)n1
active: MDA-MB-231 breast 2.46% | SF-268 CNS 9.86% | SF-539 CNS -15.2% | M14 melanoma 3.17%
inactive: DU-145 prostate 14.4% | K-562 leukemia 17% | MALME-3M melanoma 10.2% | RXF 393 renal 36.9% | SF-295 CNS 36.2% | UACC-257 melanoma 31.5%

Cc1nc2sccn2c1-c1csc(Nc2ccccc2Cl)n1
inactive: DU-145 prostate 68.2% | K-562 leukemia 12.5% | MALME-3M melanoma 56.2% | MDA-MB-231 breast 66.5% | RXF 393 renal 67.2% | SF-268 CNS 71.3% | SF-295 CNS 36.2% | SF-539 CNS 52% | UACC-257 melanoma 46% | M14 melanoma 36.9%

CCCCNC(=O)NS(=O)(=O)c1ccc(N2N=C(c3ccc(C)cc3C)CC2c2ccc(OC)cc2)cc1 (stereo not given)
inactive: DU-145 prostate 92.4% | K-562 leukemia 58.9% | MALME-3M melanoma 108% | MDA-MB-231 breast 85.4% | RXF 393 renal 82.6% | SF-268 CNS 84.8% | SF-295 CNS 41.6% | SF-539 CNS 69.7% | UACC-257 melanoma 72.5% | M14 melanoma 42.7%

COc1cc(NCCN=C(N)NC(N)=NC(C)C)c2ncccc2c1
inactive: DU-145 prostate 103% | K-562 leukemia 55.5% | MDA-MB-231 breast 69.3% | RXF 393 renal 101% | SF-268 CNS 45.1% | SF-295 CNS 108% | UACC-257 melanoma 72.1% | M14 melanoma 88.6%
active: MALME-3M melanoma -11% | SF-539 CNS 6.08%

COc1cc(OC)c(C(=O)/C=C/c2ccc(C(F)(F)F)cc2)c(OC)c1
inactive: DU-145 prostate 11.9% | K-562 leukemia 32.3% | MALME-3M melanoma 75.3% | MDA-MB-231 breast 59.7% | RXF 393 renal 41.1% | SF-268 CNS 55.9% | SF-295 CNS 69.9% | SF-539 CNS 68.7% | UACC-257 melanoma 62.5% | M14 melanoma 59%

Cc1ccc(C(=O)c2sc3nc4c(cc3c2N)CCCC4)c(C)c1
inactive: K-562 leukemia 11.9% | MALME-3M melanoma 27% | MDA-MB-231 breast 21.3% | SF-268 CNS 44.1% | UACC-257 melanoma 57.6% | M14 melanoma 30.6%
active: DU-145 prostate 6.18% | RXF 393 renal -16% | SF-295 CNS -4.3% | SF-539 CNS -25%

COc1cc(/C=C/C(=O)c2ccc(NC(=O)CN3CCN(c4cc5c(cc4F)c(=O)c(C(=O)O)cn5C4CC4)CC3)cc2)cc(OC)c1OC
active: DU-145 prostate 2.17% | K-562 leukemia 1.66% | RXF 393 renal -87.6% | SF-268 CNS -1.11% | SF-295 CNS -27.2% | SF-539 CNS -15.7% | M14 melanoma -14.1%
inactive: MALME-3M melanoma 31.4% | MDA-MB-231 breast 27.6% | UACC-257 melanoma 30.8%

N#CC1=C(N)OC2=C(C(=O)CCC2)C1c1ccco1 (stereo not given)
inactive: DU-145 prostate 108% | K-562 leukemia 98.6% | MALME-3M melanoma 113% | MDA-MB-231 breast 113% | RXF 393 renal 114% | SF-268 CNS 114% | SF-295 CNS 108% | SF-539 CNS 97.5% | UACC-257 melanoma 102% | M14 melanoma 104%

COc1cc(Cn2c(SCC(=O)Nc3ccc(Cl)cc3)nc3ccccc3c2=O)cc(OC)c1OC
inactive: DU-145 prostate 66.5% | K-562 leukemia 45.7% | MDA-MB-231 breast 49.3% | RXF 393 renal 19.1% | SF-268 CNS 46.5% | SF-295 CNS 62.2% | UACC-257 melanoma 73.8% | M14 melanoma 74.9%
active: MALME-3M melanoma 9.48% | SF-539 CNS -14%

N=C(N)c1ccc(-c2ccc(-c3ccc(Cl)cc3)o2)nc1
inactive: K-562 leukemia 112%
active: DU-145 prostate -98.4% | MALME-3M melanoma -66.4% | MDA-MB-231 breast -90% | RXF 393 renal -98.1% | SF-268 CNS -95.6% | SF-295 CNS -85.4% | SF-539 CNS -92.4% | UACC-257 melanoma -89% | M14 melanoma -88.3%

CCNCc1ccncc1
inactive: DU-145 prostate 108% | K-562 leukemia 94.5% | MALME-3M melanoma 101% | MDA-MB-231 breast 114% | RXF 393 renal 112% | SF-268 CNS 106% | SF-295 CNS 102% | SF-539 CNS 103% | UACC-257 melanoma 96.3% | M14 melanoma 94.5%

CCCC(C(=O)OCC)C(C)OC(=O)OCC (stereo not given)
inactive: DU-145 prostate 106% | K-562 leukemia 81.6% | MALME-3M melanoma 85.9% | MDA-MB-231 breast 105% | RXF 393 renal 96.3% | SF-268 CNS 96.9% | SF-295 CNS 84.7% | SF-539 CNS 107% | UACC-257 melanoma 97.5% | M14 melanoma 97.6%

COC1=CC(c2ccc[nH]2)=N/C1=C\c1[nH]c(C)c(C(=O)CCC(=O)Oc2ccc3c(c2)CCC2C3CC[C@]3(C)[C@@H](O)CC[C@@H]23)c1C (stereo not given in full)
inactive: SF-295 CNS 20.3% | UACC-257 melanoma 82.4%
active: DU-145 prostate 0.722% | K-562 leukemia -18% | MALME-3M melanoma 9.7% | MDA-MB-231 breast -64.2% | RXF 393 renal -6.4% | SF-268 CNS 3.8% | SF-539 CNS -18.9% | M14 melanoma -50.8%

O=C(O)c1cn(C2CC2)c2cc(N3CCN(S(=O)(=O)c4ccc(Cl)c(Cl)c4)CC3)c(F)cc2c1=O
active: MALME-3M melanoma -1.09% | SF-295 CNS -7.27% | UACC-257 melanoma 8.87%
inactive: DU-145 prostate 17.2% | K-562 leukemia 16.9% | MDA-MB-231 breast 36.6% | RXF 393 renal 29.1% | SF-268 CNS 19.6% | SF-539 CNS 11.4% | M14 melanoma 18.5%

CCN(CC)CCCC(C)N=c1cc(Nc2cc(=NC(C)CCCN(CC)CC)c3cc(OC)ccc3o2)oc2ccc(OC)cc12 (stereo not given)
active: DU-145 prostate 2.37% | K-562 leukemia -38.4% | MALME-3M melanoma -80.1% | MDA-MB-231 breast -51.7% | RXF 393 renal -68.4% | SF-268 CNS -32.1% | SF-295 CNS -9.83% | SF-539 CNS -90.2% | UACC-257 melanoma -79.1% | M14 melanoma -87.9%

CC(=O)OC[Si](C)(C)c1ccccc1
inactive: DU-145 prostate 113% | K-562 leukemia 102% | MALME-3M melanoma 110% | MDA-MB-231 breast 105% | RXF 393 renal 107% | SF-268 CNS 103% | SF-295 CNS 91.6% | SF-539 CNS 96.2% | UACC-257 melanoma 92.3% | M14 melanoma 97.8%

Cc1ccc(Cn2c(-c3cccs3)nc3ccccc32)cc1
active: K-562 leukemia 5.16%
inactive: DU-145 prostate 110% | MALME-3M melanoma 120% | MDA-MB-231 breast 96.2% | RXF 393 renal 92.5% | SF-268 CNS 104% | SF-295 CNS 72% | SF-539 CNS 102% | UACC-257 melanoma 89.9% | M14 melanoma 107%

Cc1ccc(S(=O)(=O)NCCCNc2nccc(-c3c(-c4ccccc4)nc4sccn34)n2)cc1
inactive: DU-145 prostate 26.2% | K-562 leukemia 15.9% | MALME-3M melanoma 99.3% | MDA-MB-231 breast 18.3% | RXF 393 renal 65% | SF-268 CNS 38.6% | SF-295 CNS 65.2% | SF-539 CNS 82.5% | UACC-257 melanoma 106% | M14 melanoma 30.5%

Cc1ccc(Cn2c(-c3nonc3N)nc3ccccc32)cc1
inactive: DU-145 prostate 100% | K-562 leukemia 12.9% | MALME-3M melanoma 81.6% | MDA-MB-231 breast 83.5% | RXF 393 renal 82.1% | SF-268 CNS 81.5% | SF-295 CNS 82.3% | SF-539 CNS 80.4% | UACC-257 melanoma 89.6% | M14 melanoma 66.4%
